Measurements: PubChem BioAssay (NCI)
This is part of a sample that, as a whole, favours compounds with a hit. Of some 83,000 tested, about 20% had one in any assay.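 Results are percent growth after 48 hours of single-concentration exposure. 100 means growth as in untreated cells, lower positive values show inhibition; negative values down to -100 show cell death.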 Calls of active or inactive are those of the source. How the source made its calls: active means growth percent below 10; inactive means the rest.

Key:
Test in all cases: NCI-60 one-dose screen, 48 h (100 = growth as untreated, 0 = no growth, -100 = all killed)
SK-MEL-2 melanoma = conditions: 10 µM unless noted
EKVX NSCLC = conditions: 10 µM unless noted
SN12C renal = conditions: 10 µM unless noted
UO-31 renal = conditions: 10 µM unless noted
TK-10 renal = conditions: 10 µM unless noted
ACHN renal = conditions: 10 µM unless noted
CAKI-1 renal = conditions: 10 µM unless noted
A498 renal = conditions: 10 µM unless noted
CCRF-CEM leukemia = conditions: 10 µM unless noted
SR leukemia = conditions: 10 µM unless noted
RPMI-8226 leukemia = conditions: 10 µM unless noted
OVCAR-8 ovarian = conditions: 10 µM unless noted
OVCAR-5 ovarian = conditions: 10 µM unless noted
SK-OV-3 ovarian = conditions: 10 µM unless noted
IGROV1 ovarian = conditions: 10 µM unless noted
OVCAR-3 ovarian = conditions: 10 µM unless noted
HS 578T breast = conditions: 10 µM unless noted
NCI/ADR-RES ovarian = conditions: 10 µM unless noted
OVCAR-4 ovarian = conditions: 10 µM
MOLT-4 leukemia = conditions: 10 µM unless noted

Measured: growth

O=C1Nc2ccccc2/C1=C/C(=O)c1ccc(N2CCCC2)cc1
active: OVCAR-8 ovarian -12.7% | OVCAR-3 ovarian -17.6% | NCI/ADR-RES ovarian -23.8%
inactive: SK-MEL-2 melanoma 58.7% | EKVX NSCLC 76.1% | SN12C renal 15.6% | UO-31 renal 47.1% | TK-10 renal 42.8% | ACHN renal 30.7% | CAKI-1 renal 18.1% | A498 renal 65.8% | CCRF-CEM leukemia 10.4% | SR leukemia 15.2% | RPMI-8226 leukemia 15.8% | OVCAR-5 ovarian 75.6% | SK-OV-3 ovarian 70.9% | IGROV1 ovarian 15.9% | HS 578T breast 12.3%

Cc1cccc(C[C@H](NC(=O)Nc2ccc(Cl)cc2F)C(=O)N[C@@H]2C(=O)N3C[C@H](OC(=O)CCN(C)C)C[C@H]3C(=O)N3CCCC[C@H]3C(=O)N[C@@H](C)C(=O)N3C[C@H](C)C[C@H]3C(=O)O[C@H]2C)c1
inactive: SK-MEL-2 melanoma 24.4% | EKVX NSCLC 47.3% | SN12C renal 12.5% | UO-31 renal 31.1% | TK-10 renal 47.8% | ACHN renal 27.5% | CAKI-1 renal 15.5% | CCRF-CEM leukemia 42.4% | SR leukemia 28.7% | RPMI-8226 leukemia 10% | OVCAR-8 ovarian 16.8% | OVCAR-5 ovarian 32.6% | OVCAR-4 ovarian 11.4% | IGROV1 ovarian 35.6% | HS 578T breast 26.2% | NCI/ADR-RES ovarian 94.9%
active: A498 renal -11.1% | OVCAR-3 ovarian 8.87%

COc1cc(-c2nc(SCCC(C)C)nc(Nc3ccc(S(N)(=O)=O)cc3)c2C#N)cc(OC)c1OC
inactive: SK-MEL-2 melanoma 51.4% | EKVX NSCLC 45.1% | SN12C renal 26.4% | UO-31 renal 14.7% | TK-10 renal 50% | ACHN renal 29.5% | CAKI-1 renal 17.1% | A498 renal 43.5% | CCRF-CEM leukemia 14.1% | OVCAR-8 ovarian 29.9% | OVCAR-5 ovarian 53.9% | OVCAR-4 ovarian 19.8% | SK-OV-3 ovarian 76.5% | IGROV1 ovarian 40.5% | OVCAR-3 ovarian 32.5% | HS 578T breast 40.5% | NCI/ADR-RES ovarian 37.6%
active: SR leukemia -18.5% | RPMI-8226 leukemia -0.242%

COc1cc(-c2cc(-c3ccc(Nc4ncnc5cc(Cl)ccc45)cc3)nc(N3CCCCC3)n2)cc(OC)c1OC
inactive: SK-MEL-2 melanoma 91% | EKVX NSCLC 102% | SN12C renal 90.9% | UO-31 renal 80% | TK-10 renal 111% | ACHN renal 96.8% | CAKI-1 renal 93.1% | A498 renal 89.5% | CCRF-CEM leukemia 107% | MOLT-4 leukemia 90.8% | RPMI-8226 leukemia 109% | OVCAR-8 ovarian 88.9% | OVCAR-5 ovarian 96.1% | IGROV1 ovarian 90.5% | OVCAR-3 ovarian 107% | NCI/ADR-RES ovarian 104%

O=C(NCc1ccc(Cn2c(=O)sn(-c3ccccc3)c2=O)cc1)OCc1ccc2c(Br)cc(Br)c(O)c2n1
active: TK-10 renal -90.5%

Nc1nc(Nc2ccccc2)c2ncn(Cc3cc4c(cc3Br)OCO4)c2n1
inactive: TK-10 renal 35.1%

O=C(CCN1CCCCC1)c1ccc(Cl)cc1
inactive: SN12C renal 111%

CCOC(=O)CCC[P+](c1ccccc1)(c1ccccc1)c1ccccc1
inactive: SN12C renal 82%

O=S(=O)(NCCNc1nccc(-c2c(-c3cccc(F)c3)nc3occn23)n1)c1ccc(C(F)(F)F)cc1
inactive: EKVX NSCLC 84.2% | SN12C renal 84.8% | UO-31 renal 57.1% | TK-10 renal 97.5% | ACHN renal 87.7% | CAKI-1 renal 68.9% | A498 renal 78% | CCRF-CEM leukemia 84% | MOLT-4 leukemia 52.9% | SR leukemia 88.3% | RPMI-8226 leukemia 75.5% | OVCAR-8 ovarian 87.5% | OVCAR-5 ovarian 102% | OVCAR-4 ovarian 87.6% | SK-OV-3 ovarian 79.5% | IGROV1 ovarian 77% | OVCAR-3 ovarian 99.1% | HS 578T breast 74.3% | NCI/ADR-RES ovarian 95.5%

COc1ccc(/C=C(/C(=O)c2ccc(Cl)cc2)C(=O)C(F)(F)F)cc1
inactive: EKVX NSCLC 92.5% | SN12C renal 98% | UO-31 renal 78.6% | TK-10 renal 75.3% | ACHN renal 110% | CAKI-1 renal 94.3% | A498 renal 82.4% | CCRF-CEM leukemia 89.7% | MOLT-4 leukemia 85.8% | SR leukemia 76.2% | RPMI-8226 leukemia 90.2% | OVCAR-8 ovarian 102% | OVCAR-5 ovarian 103% | SK-OV-3 ovarian 100% | IGROV1 ovarian 96% | OVCAR-3 ovarian 98.7% | HS 578T breast 96.2% | NCI/ADR-RES ovarian 95.8%

C=C(C)[C@@H]1CC[C@]2(C(=O)NCCNCCNCCN)CC[C@]3(C)[C@H](CC[C@@H]4[C@@]5(C)CCC(=O)C(C)(C)[C@@H]5CC[C@]43C)[C@@H]12
active: SN12C renal -88.5% [100 µM] | UO-31 renal -96.4% [100 µM] | TK-10 renal -77.7% [100 µM] | ACHN renal -83.3% [100 µM] | CAKI-1 renal -8.79% [100 µM] | CCRF-CEM leukemia -11.3% [100 µM] | SR leukemia 4.96% [100 µM] | RPMI-8226 leukemia -30.7% [100 µM] | OVCAR-8 ovarian -75% [100 µM] | OVCAR-5 ovarian -44.1% [100 µM] | IGROV1 ovarian -84.8% [100 µM] | OVCAR-3 ovarian -72.5% [100 µM] | NCI/ADR-RES ovarian -73.3% [100 µM]
inactive: EKVX NSCLC 11.4% [100 µM] | A498 renal 80.8% [100 µM] | SK-OV-3 ovarian 70.5% [100 µM] | HS 578T breast 47.8% [100 µM]

CCn1cc(-c2ccnc(NCCNS(=O)(=O)c3cccc4ccccc34)c2)c(-c2cccc(O)c2)n1
inactive: EKVX NSCLC 96.9% | SN12C renal 96.7% | UO-31 renal 90.3% | TK-10 renal 114% | ACHN renal 100% | CAKI-1 renal 102% | A498 renal 91.5% | CCRF-CEM leukemia 95% | MOLT-4 leukemia 93.1% | SR leukemia 74.9% | RPMI-8226 leukemia 74% | OVCAR-8 ovarian 101% | OVCAR-5 ovarian 123% | OVCAR-4 ovarian 99.9% | SK-OV-3 ovarian 106% | IGROV1 ovarian 91.5% | OVCAR-3 ovarian 100% | HS 578T breast 95.3% | NCI/ADR-RES ovarian 102%

Cn1cc(-c2noc(C(=O)c3cn(C)c4ncccc34)n2)c2ccccc21
inactive: EKVX NSCLC 60.6% | SN12C renal 95% | UO-31 renal 75.9% | TK-10 renal 26.5% | ACHN renal 98.6% | CAKI-1 renal 86.2% | A498 renal 69.9% | CCRF-CEM leukemia 98.1% | MOLT-4 leukemia 95.6% | SR leukemia 74.9% | RPMI-8226 leukemia 94.5% | OVCAR-8 ovarian 102% | OVCAR-5 ovarian 96.1% | OVCAR-4 ovarian 57.7% | IGROV1 ovarian 80.7% | OVCAR-3 ovarian 103% | HS 578T breast 88.5% | NCI/ADR-RES ovarian 92.3%

CCN=Cc1c(O)c(O)c(C(C)C)c2cc(C)c(-c3c(C)cc4c(C(C)C)c(O)c(O)c(C=NCC)c4c3O)c(O)c12
inactive: EKVX NSCLC 30.5% | SN12C renal 54.9% | UO-31 renal 39.2% | TK-10 renal 43.5% | ACHN renal 24.4% | CAKI-1 renal 73.3% | A498 renal 69.5% | CCRF-CEM leukemia 20.1% | MOLT-4 leukemia 32.8% | SR leukemia 27% | RPMI-8226 leukemia 34.8% | OVCAR-8 ovarian 39.2% | OVCAR-5 ovarian 63.4% | OVCAR-4 ovarian 31.7% | SK-OV-3 ovarian 63.4% | OVCAR-3 ovarian 32.5% | HS 578T breast 57.8% | NCI/ADR-RES ovarian 47.9%

COc1cc(/C=C/C(=O)/C=C/c2ccc(-n3ccnc3C)cc2)ccc1O
inactive: EKVX NSCLC 102% | SN12C renal 91.4% | TK-10 renal 88% | ACHN renal 58.8% | CAKI-1 renal 95.6% | A498 renal 78.8% | CCRF-CEM leukemia 35.5% | MOLT-4 leukemia 32.4% | SR leukemia 17.8% | OVCAR-8 ovarian 34.9% | OVCAR-5 ovarian 101% | SK-OV-3 ovarian 86.1% | OVCAR-3 ovarian 23.7% | NCI/ADR-RES ovarian 102%
active: UO-31 renal 4.27% | RPMI-8226 leukemia -23.5% | IGROV1 ovarian -37.5%

COc1ccc(C2=C(c3cn(C)c4ccccc34)C(=O)OC2)cc1OC
active: A498 renal -10.9% | OVCAR-3 ovarian -8.6%
inactive: EKVX NSCLC 53% | SN12C renal 36.9% | UO-31 renal 25% | TK-10 renal 61.4% | ACHN renal 34% | CAKI-1 renal 25.6% | CCRF-CEM leukemia 31.2% | MOLT-4 leukemia 32.4% | SR leukemia 29.1% | RPMI-8226 leukemia 40% | OVCAR-8 ovarian 47.8% | OVCAR-5 ovarian 64.9% | OVCAR-4 ovarian 39.8% | IGROV1 ovarian 43.4% | HS 578T breast 22.5% | NCI/ADR-RES ovarian 22.7%

COc1ccc2[nH]c(C(=O)N3CCN(C(=O)OCc4ccc5c(Br)cc(Br)c(O)c5n4)CC3)cc2c1
active: EKVX NSCLC -76% | SN12C renal -86.8% | UO-31 renal -100% | TK-10 renal -99.5% | ACHN renal -100% | CAKI-1 renal -96% | A498 renal -97% | CCRF-CEM leukemia -11.8% | MOLT-4 leukemia -22.3% | SR leukemia 4.37% | RPMI-8226 leukemia -38.9% | OVCAR-8 ovarian -73.2% | OVCAR-5 ovarian -89.3% | OVCAR-4 ovarian -85.2% | SK-OV-3 ovarian -70.7% | IGROV1 ovarian -90.7% | OVCAR-3 ovarian -93.9% | HS 578T breast -22.5% | NCI/ADR-RES ovarian -17.4%

CCOC(=O)C1=C(C(=O)c2ccc(Br)cc2)C(c2ccc(Br)cc2)NC(=S)N1 (stereo unspecified)
inactive: EKVX NSCLC 104% | SN12C renal 98.3% | UO-31 renal 76.8% | TK-10 renal 130% | ACHN renal 97.6% | CAKI-1 renal 86% | A498 renal 90.6% | CCRF-CEM leukemia 114% | MOLT-4 leukemia 114% | SR leukemia 108% | RPMI-8226 leukemia 111% | OVCAR-8 ovarian 97.8% | OVCAR-5 ovarian 108% | OVCAR-4 ovarian 107% | SK-OV-3 ovarian 110% | IGROV1 ovarian 92% | OVCAR-3 ovarian 105% | NCI/ADR-RES ovarian 103%
